Reference: PubChem BioAssay (NCI)
This is part of a sample that, as a whole, favours compounds with a hit. Of some 83,000 tested, about 20% had one in any assay.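 Negative percent growth values reflect cell death: -40 means 40% of the cells present at the start died, and -100 means all died.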 Calls of active or inactive are those of the source. How the source made its calls: active means growth percent below 10; inactive means the rest. Where a SMILES comes first, the peptide text is derived from it. Bridges are numbered along the chain shown (N, C = ends). [ ]: non-standard residue; d: D form. The star is where a group is joined. ξ: configuration not given here. ξNMePhe(4-NMe2) = CNC(Cc1ccc(N(C)C)cc1)C(=O)O; Picolinoyl(3-OH) = O=C(c1ncccc1O)*; ξPip(4-oxo) = O=C1CCNC(C(=O)O)C1; Phg = N[CH](C(=O)O)c1ccccc1; Abu = CC[CH](N)C(=O)O

Tested on: NCI-H522 lung
Test: NCI-60 one-dose screen, 48 h (100 = growth as untreated, 0 = no growth, -100 = all killed)
Settings: 10 µM

SMILES | growth
Nc1nc2c(c(-c3nc(N)nc4c3CCc3ccccc3-4)n1)CCc1ccccc1-2 | 99.1% (inactive)
CCOC(=O)CCCS(C)(=O)=O | 109% (inactive)
COc1ccccc1NC(=O)C1=C(C)NC(C)=C(C(=O)Nc2ccccc2OC)C1c1cccc([N+](=O)[O-])c1 | 72.4% (inactive)
O=C(c1ccccc1)C1CCC1 | 85.9% (inactive)
CCOC(=O)C(=O)C=P(c1ccccc1)(c1ccccc1)c1ccccc1 | 90.1% (inactive)
O=[N+]([O-])c1cccc(C(F)(F)F)c1 | 85.5% (inactive)
CCCC(=O)Nc1ccc2c(c1)CN1C(=O)c3ccccc3C1=N2 | 106% (inactive)
CC(C)=NNc1ccc([N+](=O)[O-])cc1[N+](=O)[O-] | 82.1% (inactive)
CC(=O)OCC1=CC2OC(=O)C3=COC(OC4OC(CO)C(O)C(O)C4O)C1C32 (stereo unspecified) | 93.5% (inactive)
COc1nc(N)nc2c1ncn2C1OC(CO)CC1O (stereo unspecified) | 106% (inactive)
Nc1ccc(C(=O)c2ccc(N)c(Br)c2)cc1Br | -36.1% (active)
CO[C@H]1C[C@@H]2CC[C@@H](C)[C@@](O)(O2)C(=O)C(=O)N2CCCC[C@H]2C(=O)O[C@H]([C@H](C)C[C@@H]2CC[C@@H](O)[C@H](OC)C2)CC(=O)[C@H](C)C=C(C)[C@@H](O)[C@@H](OC)C(=O)[C@H](C)C[C@H](C)/C=C/C=C/C=C1C | 53.8% (inactive)
CC(=O)OCCC(C)CCC=C(C)C (stereo unspecified) | 92.7% (inactive)
CCOC(=O)c1cc(/C=C/c2cccc(Cl)c2)on1 | 74.6% (inactive)
COC(=O)C(C)Oc1ccc(OC#N)cc1 (stereo unspecified) | 103% (inactive)
Cc1cc(N)ccc1-c1ccc(N)cc1C | 96.9% (inactive)
CCC1NC(=O)C(NC(=O)c2ncccc2O)C(C)OC(=O)C(c2ccccc2)NC(=O)C2CC(=O)CCN2C(=O)C(Cc2ccc(N(C)C)cc2)N(C)C(=O)C2CCCN2C1=O (stereo unspecified) (tested in a mixture with another compound) ({Picolinoyl(3-OH)}-T[Abu]P[ξNMePhe(4-NMe2)][ξPip(4-oxo)][Phg]; ester 1-C; configuration not given here) | 66% (inactive)
COc1ccc2c(NCCCCCCCCNc3c4ccccc4nc4cc(OC)ccc34)c3ccccc3nc2c1 | -74.1% (active)
CC1(O)OC(COc2ccc(Cl)cc2)COC1O (stereo unspecified) | 104% (inactive)

SMILES | growth
CCN(CC)C(=O)/C=C(/C)c1ccccc1 | 107% (inactive)
N=c1c(C(=O)OCc2ccccc2)ncc(CCl)n1O | -43.4% (active)
COC(=O)c1[nH]c(=O)c(C#N)c(C(=O)OC)c1C(=O)c1ccccc1 | 99.7% (inactive)
CCCNC(=O)c1ccc(S(N)(=O)=O)cc1 | 115% (inactive)
O=C(c1ccc(O)cc1)c1ccc(O)cc1 | 95.8% (inactive)
NC(=O)N/N=C\c1ccco1 | 92.1% (inactive)
O=S(=O)(O)CC(O)CN1CCN(CCO)CC1 (stereo unspecified) | 89% (inactive)
Cc1ccc(C)n1-c1ccsc1C(=O)NNC(=O)C(Cl)Cl | 91.9% (inactive)
O=c1cc(-c2ccccc2)oc2c1ccc1ccccc12 | 79.3% (inactive)
Oc1ccc(N=Nc2ccc(Br)cc2)c(O)c1 | -32.1% (active)
O=c1c2ccccc2c(Br)c(Br)c2ccccc12 | -33.9% (active)
C/C(=C\c1cc(Cl)ccc1OCC(=O)O)[N+](=O)[O-] | 75.6% (inactive)
COC(=O)/C=C\C(=O)OC | 89.2% (inactive)
O=C(O)c1cc([N+](=O)[O-])ccc1Cl | 73% (inactive)
N#Cc1c(N)sc(=S)c2c1CCCC2 | 102% (inactive)
CCOC(=O)c1[nH]c(C)c(C(=O)O)c1C | 90.4% (inactive)
C#C[C@H]1CCCCCC1O (stereo partly specified) | 94.8% (inactive)
Nc1nc(N)c2cc(S(=O)(=O)c3cccc(C(F)(F)F)c3)ccc2n1 | 63.9% (inactive)
CCN(CC)CCCC(C)Nc1ccnc(/C=C/c2ccc(Cl)cc2)c1 (stereo unspecified) | -38.6% (active)

Tested on: A549/ATCC NSCLC
Test: as above
Settings: 10 µM

SMILES | growth
Nc1nc2c(c(-c3nc(N)nc4c3CCc3ccccc3-4)n1)CCc1ccccc1-2 | 106% (inactive)
CCOC(=O)CCCS(C)(=O)=O | 109% (inactive)
COc1ccccc1NC(=O)C1=C(C)NC(C)=C(C(=O)Nc2ccccc2OC)C1c1cccc([N+](=O)[O-])c1 | 67% (inactive)
O=C(c1ccccc1)C1CCC1 | 71.6% (inactive)
CCOC(=O)C(=O)C=P(c1ccccc1)(c1ccccc1)c1ccccc1 | 100% (inactive)
O=[N+]([O-])c1cccc(C(F)(F)F)c1 | 94.7% (inactive)
CCCC(=O)Nc1ccc2c(c1)CN1C(=O)c3ccccc3C1=N2 | 90% (inactive)
CC(C)=NNc1ccc([N+](=O)[O-])cc1[N+](=O)[O-] | 83.2% (inactive)
CC(=O)OCC1=CC2OC(=O)C3=COC(OC4OC(CO)C(O)C(O)C4O)C1C32 (stereo unspecified) | 138% (inactive)
COc1nc(N)nc2c1ncn2C1OC(CO)CC1O (stereo unspecified) | 111% (inactive)
Nc1ccc(C(=O)c2ccc(N)c(Br)c2)cc1Br | 17.9% (inactive)
CO[C@H]1C[C@@H]2CC[C@@H](C)[C@@](O)(O2)C(=O)C(=O)N2CCCC[C@H]2C(=O)O[C@H]([C@H](C)C[C@@H]2CC[C@@H](O)[C@H](OC)C2)CC(=O)[C@H](C)C=C(C)[C@@H](O)[C@@H](OC)C(=O)[C@H](C)C[C@H](C)/C=C/C=C/C=C1C | 39% (inactive)
CC(=O)OCCC(C)CCC=C(C)C (stereo unspecified) | 101% (inactive)
CCOC(=O)c1cc(/C=C/c2cccc(Cl)c2)on1 | 104% (inactive)
COC(=O)C(C)Oc1ccc(OC#N)cc1 (stereo unspecified) | 99.4% (inactive)
Cc1cc(N)ccc1-c1ccc(N)cc1C | 92.8% (inactive)
CCC1NC(=O)C(NC(=O)c2ncccc2O)C(C)OC(=O)C(c2ccccc2)NC(=O)C2CC(=O)CCN2C(=O)C(Cc2ccc(N(C)C)cc2)N(C)C(=O)C2CCCN2C1=O (stereo unspecified) (tested in a mixture with another compound) ({Picolinoyl(3-OH)}-T[Abu]P[ξNMePhe(4-NMe2)][ξPip(4-oxo)][Phg]; ester 1-C; configuration not given here) | 28.1% (inactive)
COc1ccc2c(NCCCCCCCCNc3c4ccccc4nc4cc(OC)ccc34)c3ccccc3nc2c1 | -64.7% (active)
CC1(O)OC(COc2ccc(Cl)cc2)COC1O (stereo unspecified) | 106% (inactive)

SMILES | growth
CCN(CC)C(=O)/C=C(/C)c1ccccc1 | 113% (inactive)
N=c1c(C(=O)OCc2ccccc2)ncc(CCl)n1O | 101% (inactive)
COC(=O)c1[nH]c(=O)c(C#N)c(C(=O)OC)c1C(=O)c1ccccc1 | 93.7% (inactive)
CCCNC(=O)c1ccc(S(N)(=O)=O)cc1 | 112% (inactive)
O=C(c1ccc(O)cc1)c1ccc(O)cc1 | 96.9% (inactive)
NC(=O)N/N=C\c1ccco1 | 110% (inactive)
O=S(=O)(O)CC(O)CN1CCN(CCO)CC1 (stereo unspecified) | 98.8% (inactive)
Cc1ccc(C)n1-c1ccsc1C(=O)NNC(=O)C(Cl)Cl | 102% (inactive)
O=c1cc(-c2ccccc2)oc2c1ccc1ccccc12 | 73.6% (inactive)
Oc1ccc(N=Nc2ccc(Br)cc2)c(O)c1 | 12.5% (inactive)
O=c1c2ccccc2c(Br)c(Br)c2ccccc12 | 95.1% (inactive)
C/C(=C\c1cc(Cl)ccc1OCC(=O)O)[N+](=O)[O-] | 92% (inactive)
COC(=O)/C=C\C(=O)OC | 100% (inactive)
O=C(O)c1cc([N+](=O)[O-])ccc1Cl | 95.3% (inactive)
N#Cc1c(N)sc(=S)c2c1CCCC2 | 105% (inactive)
CCOC(=O)c1[nH]c(C)c(C(=O)O)c1C | 76.2% (inactive)
C#C[C@H]1CCCCCC1O (stereo partly specified) | 105% (inactive)
Nc1nc(N)c2cc(S(=O)(=O)c3cccc(C(F)(F)F)c3)ccc2n1 | 15.9% (inactive)
CCN(CC)CCCC(C)Nc1ccnc(/C=C/c2ccc(Cl)cc2)c1 (stereo unspecified) | 9.38% (active)
